Data as given in PubChem BioAssay (NCI).
Compounds without any hit were thinned out: in the full panel of roughly 83,000, 20% have a hit.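 Negative percent growth values reflect cell death: -40 means 40% of the cells present at the start died, and -100 means all died.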 A number with no mark means an inactive call. Activity calls are given as the source filed them. The calls were made as follows: active = growth percent below 10; inactive = the rest.

Legend:
Assay in all cases: NCI-60 one-dose screen, 48 h (100 = growth as untreated, 0 = no growth, -100 = all killed)
Conditions in all cases: 10 µM unless noted
HCT-15 colon = tested on: HCT-15 colon
HT29 colon = tested on: HT29 colon
SNB-75 CNS = tested on: SNB-75 CNS
SNB-19 CNS = tested on: SNB-19 CNS
U251 CNS = tested on: U251 CNS
PC-3 prostate = tested on: PC-3 prostate
SK-MEL-5 melanoma = tested on: SK-MEL-5 melanoma
UACC-62 melanoma = tested on: UACC-62 melanoma
SK-MEL-28 melanoma = tested on: SK-MEL-28 melanoma
SK-MEL-2 melanoma = tested on: SK-MEL-2 melanoma
EKVX NSCLC = tested on: EKVX NSCLC
SN12C renal = tested on: SN12C renal
UO-31 renal = tested on: UO-31 renal
TK-10 renal = tested on: TK-10 renal
ACHN renal = tested on: ACHN renal
CAKI-1 renal = tested on: CAKI-1 renal
A498 renal = tested on: A498 renal
CCRF-CEM leukemia = tested on: CCRF-CEM leukemia
MOLT-4 leukemia = tested on: MOLT-4 leukemia
LOX IMVI melanoma = tested on: LOX IMVI melanoma

SMILES | growth (HCT-15 colon) | growth (HT29 colon) | growth (SNB-75 CNS) | growth (SNB-19 CNS) [%] | growth (U251 CNS) | growth (PC-3 prostate) | growth (SK-MEL-5 melanoma) | growth (UACC-62 melanoma) [%] | growth (SK-MEL-28 melanoma) [%] | growth (SK-MEL-2 melanoma) | growth (EKVX NSCLC) [%] | growth (SN12C renal) | growth (UO-31 renal) [%] | growth (TK-10 renal) [%] | growth (ACHN renal) [%] | growth (CAKI-1 renal) [%] | growth (A498 renal) | growth (CCRF-CEM leukemia) | growth (MOLT-4 leukemia) | growth (LOX IMVI melanoma) [%]
NCCNc1nc(-c2ccccc2)nc2nc(-c3ccccc3)oc12 | 70% | 71.6% | 61.9% | 89.8 | 70.3% | 80.4% | 89.2% | 99.9 | 103 | 107% | 102 | 80.6% | 69.6 | 119 | 79 | 73.9 | 90% | 91.5% | – | –
O=C1C=Cc2ncccc2C1=O | 80.3% | 108% | 119% | 85.2 | 42.2% | 88.5% | 92.9% | 90.7 | 121 | 114% | 64.7 | 65.2% | 68.3 | 111 | 76.1 | 81.2 | 125% | -37.5% (active) | 0.968% (active) | –
Cc1nc([P+](c2ccccc2)(c2ccccc2)c2ccccc2)c(Sc2sc(-c3ccccc3)nc2[P+](c2ccccc2)(c2ccccc2)c2ccccc2)o1 | 30.2% | 4.54% (active) | -3.87% (active) | 16.2 | 14.3% | 3.44% (active) | -17.1% (active) | 19.2 | 54.5 | 3.95% (active) | 14.8 | 7.4% (active) | 20.9 | 38.7 | 17.3 | 15.4 | -9.69% (active) | 18.4% | – | –
S=c1[nH]nc2ccccn12 | 101% | 87.5% | 88.7% | 110 | 114% | 108% | 92.3% | 108 | 109 | 95.3% | 102 | 106% | 87.7 | 85.7 | 102 | 102 | 100% | 101% | 80.7% | –
C#CCn1c2c(c3ccccc31)C[C@]1(C)[C@H]3CC[C@@H]4[C@@H]5C(=CCC[C@H]5C(=C)C)CC[C@@]4(C)[C@]3(C)CC[C@H]1C2(C)C | 104% | 104% | 90.3% | 100 | 106% | 97.3% | 100% | 95.2 | 106 | 104% | 99.2 | 95.6% | 77.1 | 122 | 99.2 | 80.1 | 111% | 114% | 99.9% | –
Brc1ccc(Cn2nnnc2-c2ccn(-c3ccccc3)n2)cc1 | 83% | 63.6% | 90.1% | 78.9 | 75.7% | 60.8% | 74% | 53 | 95.3 | 63.5% | 69.8 | 68.5% | 69.2 | 77.6 | 70.7 | 58.2 | 52.5% | 56.7% | 52.4% | –
CC1(C)NCCC[C@]2(C)[C@H]3CC[C@@H]4[C@H]5[C@H](C(=O)/C=C/c6ccccn6)CC[C@]5(CO)CC[C@@]4(C)[C@]3(C)CC[C@@H]12 | -4.7% (active) | -13.5% (active) | 105% | 77.6 | -21.6% (active) | 22.2% | 56.3% | 72.8 | 88.3 | 108% | 101 | 62.4% | 66.8 | 176 | 73.4 | 32.7 | 84% | 12.3% | 3.77% (active) | –
Cc1ccc(-c2ccc(Nc3ccccc3)nn2)cc1S(N)(=O)=O | 65.9% | 70.9% | 87.1% | 106 | 93.7% | 93.8% | 89.3% | 89 | 89.1 | – | – | 90.1% | 107 | 142 | 91.6 | 80.9 | 89.2% | – | 62.2% | 73.7
